Where “and” joins values, the source holds several entries; their conditions need not be identical. Equal entries are not always repeated. Among all 340,000 compounds or so, about 1,000 (0.29%) were called active. Cut-off read from the data, not from the text of the source: inconclusive = inhibition above about 29% without an active follow-up result; inactive = below that. These entries were drawn from the full list. Measured potencies and affinities stand elsewhere.
Biological target: Genome polyprotein (Dengue virus type 2 (strain 16681-PDK53)) (UniProt P29991)
Sequence (P29991 whole entry, looked up): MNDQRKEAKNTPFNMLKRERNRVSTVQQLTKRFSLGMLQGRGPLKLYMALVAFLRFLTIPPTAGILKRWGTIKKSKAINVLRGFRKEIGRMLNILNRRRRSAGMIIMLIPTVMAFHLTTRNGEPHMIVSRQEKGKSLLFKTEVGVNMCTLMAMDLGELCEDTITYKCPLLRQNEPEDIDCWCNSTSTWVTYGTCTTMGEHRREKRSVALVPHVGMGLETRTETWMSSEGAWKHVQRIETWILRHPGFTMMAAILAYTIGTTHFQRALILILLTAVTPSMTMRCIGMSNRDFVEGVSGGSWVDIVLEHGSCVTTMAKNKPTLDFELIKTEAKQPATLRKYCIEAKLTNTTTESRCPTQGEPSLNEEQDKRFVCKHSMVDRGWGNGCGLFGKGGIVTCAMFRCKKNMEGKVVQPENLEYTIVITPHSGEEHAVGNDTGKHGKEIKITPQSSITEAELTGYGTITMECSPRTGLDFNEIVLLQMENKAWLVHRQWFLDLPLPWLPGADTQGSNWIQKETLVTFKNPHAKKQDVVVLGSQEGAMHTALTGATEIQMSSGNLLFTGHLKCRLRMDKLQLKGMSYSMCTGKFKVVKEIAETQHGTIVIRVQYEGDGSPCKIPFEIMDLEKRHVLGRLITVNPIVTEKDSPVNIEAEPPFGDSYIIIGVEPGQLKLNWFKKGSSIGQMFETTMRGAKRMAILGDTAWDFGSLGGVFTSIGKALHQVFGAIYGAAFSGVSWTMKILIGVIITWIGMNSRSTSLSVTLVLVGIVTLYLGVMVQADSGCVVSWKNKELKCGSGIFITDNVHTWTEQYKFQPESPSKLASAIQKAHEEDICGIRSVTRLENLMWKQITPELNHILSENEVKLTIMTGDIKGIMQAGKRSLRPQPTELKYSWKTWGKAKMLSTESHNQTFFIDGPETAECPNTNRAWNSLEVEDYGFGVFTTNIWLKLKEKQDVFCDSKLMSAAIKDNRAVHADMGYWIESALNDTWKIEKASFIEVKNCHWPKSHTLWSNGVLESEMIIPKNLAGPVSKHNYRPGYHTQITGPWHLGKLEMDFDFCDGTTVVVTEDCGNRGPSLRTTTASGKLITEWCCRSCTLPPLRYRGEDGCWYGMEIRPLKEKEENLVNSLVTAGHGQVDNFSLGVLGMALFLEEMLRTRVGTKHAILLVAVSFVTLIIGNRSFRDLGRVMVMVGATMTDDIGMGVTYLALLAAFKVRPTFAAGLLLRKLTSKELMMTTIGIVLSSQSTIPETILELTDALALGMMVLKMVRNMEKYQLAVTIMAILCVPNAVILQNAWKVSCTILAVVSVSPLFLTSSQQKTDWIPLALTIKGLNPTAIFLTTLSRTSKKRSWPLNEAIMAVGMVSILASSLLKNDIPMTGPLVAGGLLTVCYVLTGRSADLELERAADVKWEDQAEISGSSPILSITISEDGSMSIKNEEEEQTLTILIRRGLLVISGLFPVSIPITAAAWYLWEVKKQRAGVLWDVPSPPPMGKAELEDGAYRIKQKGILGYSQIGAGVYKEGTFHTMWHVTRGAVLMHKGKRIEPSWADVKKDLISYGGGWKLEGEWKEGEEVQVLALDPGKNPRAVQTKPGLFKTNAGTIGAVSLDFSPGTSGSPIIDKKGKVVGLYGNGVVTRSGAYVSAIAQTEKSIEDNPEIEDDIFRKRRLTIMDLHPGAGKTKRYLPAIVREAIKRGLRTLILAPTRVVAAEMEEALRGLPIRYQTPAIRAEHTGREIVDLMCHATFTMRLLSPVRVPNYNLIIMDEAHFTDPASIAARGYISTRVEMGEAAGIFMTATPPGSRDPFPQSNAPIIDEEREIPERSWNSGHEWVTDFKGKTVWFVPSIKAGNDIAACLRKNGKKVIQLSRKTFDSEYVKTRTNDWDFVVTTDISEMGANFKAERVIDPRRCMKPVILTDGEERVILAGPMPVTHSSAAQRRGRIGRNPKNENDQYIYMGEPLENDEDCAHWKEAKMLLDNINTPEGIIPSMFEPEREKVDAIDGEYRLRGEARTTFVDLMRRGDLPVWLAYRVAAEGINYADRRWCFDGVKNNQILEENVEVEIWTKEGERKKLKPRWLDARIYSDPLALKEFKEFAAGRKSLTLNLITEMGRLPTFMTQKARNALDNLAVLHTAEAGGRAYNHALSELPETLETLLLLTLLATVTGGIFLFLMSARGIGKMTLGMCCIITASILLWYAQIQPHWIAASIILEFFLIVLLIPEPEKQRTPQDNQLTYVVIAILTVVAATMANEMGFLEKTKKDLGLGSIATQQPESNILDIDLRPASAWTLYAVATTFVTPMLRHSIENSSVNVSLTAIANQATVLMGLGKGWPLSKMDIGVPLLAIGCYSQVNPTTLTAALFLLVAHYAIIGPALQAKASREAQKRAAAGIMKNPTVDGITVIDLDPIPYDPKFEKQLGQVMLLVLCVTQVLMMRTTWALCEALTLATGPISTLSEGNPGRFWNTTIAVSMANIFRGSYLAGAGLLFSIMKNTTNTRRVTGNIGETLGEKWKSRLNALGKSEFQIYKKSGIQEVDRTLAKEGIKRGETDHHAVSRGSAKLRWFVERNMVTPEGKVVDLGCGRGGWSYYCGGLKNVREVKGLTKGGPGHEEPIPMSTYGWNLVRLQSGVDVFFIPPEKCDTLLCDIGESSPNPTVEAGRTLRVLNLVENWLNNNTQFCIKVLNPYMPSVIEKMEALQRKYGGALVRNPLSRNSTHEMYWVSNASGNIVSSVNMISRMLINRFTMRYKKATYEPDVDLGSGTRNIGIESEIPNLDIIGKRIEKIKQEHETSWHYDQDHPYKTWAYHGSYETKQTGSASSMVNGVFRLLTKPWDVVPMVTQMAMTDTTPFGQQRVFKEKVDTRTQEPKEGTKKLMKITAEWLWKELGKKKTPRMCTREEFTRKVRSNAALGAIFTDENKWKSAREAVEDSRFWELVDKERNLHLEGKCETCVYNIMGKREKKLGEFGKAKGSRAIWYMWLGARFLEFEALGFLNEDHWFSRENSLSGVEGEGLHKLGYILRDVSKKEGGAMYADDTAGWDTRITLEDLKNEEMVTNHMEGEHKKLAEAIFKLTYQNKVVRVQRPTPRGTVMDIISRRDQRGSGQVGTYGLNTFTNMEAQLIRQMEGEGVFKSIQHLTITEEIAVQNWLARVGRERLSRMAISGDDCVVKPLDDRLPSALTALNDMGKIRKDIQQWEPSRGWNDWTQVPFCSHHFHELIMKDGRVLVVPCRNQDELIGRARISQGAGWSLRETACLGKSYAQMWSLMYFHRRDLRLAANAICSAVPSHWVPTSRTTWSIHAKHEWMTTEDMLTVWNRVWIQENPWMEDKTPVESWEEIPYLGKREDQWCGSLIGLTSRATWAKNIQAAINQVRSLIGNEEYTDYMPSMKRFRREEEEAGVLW
Assay: Dengue-2 NS5 methyltransferase inhibitors, primary screen, biochemical, confirmation dose response (AID 588689)
Conditions: Dengue-2 NS5 methyltransferase capping enzyme assay, at 25 µM, stronger effect = higher value
[1] = measured here: pilot screen replicate inhibition

SMILES | inhibition | inhibition [1] [%]
COc1cc(C=c2c3ccccc3n3c2cc(-c2ccccc2)[n+]3C)cc(OC)c1OC | -32.8% (inactive) | –
CN(C)c1ccc(C=c2c3cc(O)ccc3n3c2cc(-c2ccccc2)[n+]3C)cc1 | 27.4% (inactive) | –
CN(C)c1ccc(C=c2c3ccccc3n3c2cc(-c2ccccc2)[n+]3C)cc1 | 16.6% (inactive) | –
C[n+]1c(-c2ccccc2)cc2c(=Cc3ccccc3)c3ccccc3n21 | -8.87% (inactive) | –
C=CCn1c(SCC#N)nc2ccccc2c1=O | 0.54% (inactive) | –
Cc1ccc(NC(=O)C(C)Sc2nnc(C)n2C)cc1 (stereo unspecified) | -10.5% (inactive) | -8.82
Nc1ccc(N=Nc2ccc(O)cc2)c(N)n1 | -2.31% (inactive) | –
Oc1ccc(N=Nc2ccc3ccccc3c2)cc1 | -0.57% (inactive) | –
COc1ccc(NC(=O)C2CCCN(S(=O)(=O)c3ccc4[nH]c(=O)ccc4c3)C2)cc1OC (stereo unspecified) | -7.99% (inactive) | –
CCN(CC)CCN(Cc1cc2cc3c(cc2[nH]c1=O)OCO3)C(=S)NCCCOC | -4.77% (inactive) | –
Cc1[nH]c2ccccc2c1C1C(c2ccccc2)=NN=C(C(C)C)N1O (stereo unspecified) | -11.8% (inactive) | –
CCCN(CCC)S(=O)(=O)c1cccc(-c2csc(C)n2)c1 | -5.33% (inactive) | –
COc1cccc(CN(C)C(=O)C2CSC3(C)CCC(=O)N23)c1OC (stereo unspecified) | -4.42% (inactive) | –
COc1cc(/C=C2/NC(=O)N(Cc3ccccc3F)C2=O)ccc1Oc1ccc([N+](=O)[O-])cn1 | -0.72% (inactive) | –
COc1cc(/C=C2/NC(=O)N(Cc3ccccc3F)C2=O)cc(OC)c1O | 1.47% (inactive) | –
COc1ccc(Cl)cc1-c1nc(SCC(=O)N(C)C)n[nH]1 | -2.97% (inactive) | –
Cc1nc2sc(C(c3ccco3)N3CCc4ccccc4C3)c(O)n2n1 (stereo unspecified) | -4.07% (inactive) | –
CCCCNC(=O)c1onc(CSc2ccccc2CC)c1C(=O)O | 6.29% (inactive) | –
CCCCNC(=O)c1onc(CSc2ccccc2C)c1C(=O)O | 7.73% (inactive) | –
Cc1cccc(NC(=O)N(Cc2nc3ccccc3c(=O)[nH]2)C2CCCC2)c1 | -1.56% (inactive) | –
CCOc1ccc(Br)cc1S(=O)(=O)Nc1cccc(S(=O)(=O)Nc2ccccc2C(=O)O)c1 | 11.4% (inactive) | –
O=C(O)c1cccc(-n2sc3ccccc3c2=O)c1 | -2.4% (inactive) | –

SMILES | inhibition | inhibition [1] [%]
CN(C)S(=O)(=O)c1cccc(-n2sc3ccccc3c2=O)c1 | -48.9% (inactive) | –
Cc1ccc(S(=O)(=O)Nc2cccc(S(=O)(=O)Nc3ccccc3C(=O)O)c2)c(C)c1 | 17.5% (inactive) | –
CN(CCOc1ccccc1)C(=O)c1cc(S(=O)(=O)N2CCOCC2)ccc1Cl | -7.25% (inactive) | –
NS(=O)(=O)c1ccc(NC(=O)Cc2cccs2)cc1 | 0% (inactive) | –
O=c1[nH]c2cc([N+](=O)[O-])cc(Cl)c2c2ccccc12 | 5.75% (inactive) | –
CNC(=O)CN1C(=O)NC2(CCc3ccccc3C2)C1=O (stereo unspecified) | 0.74% (inactive) | –
COCC(C)n1c(SCC(=O)NC(=O)Cc2ccccc2)nc2ccccc2c1=O (stereo unspecified) | 1.46% (inactive) | –
O=C(CSc1n[nH]c(-c2ccncc2)n1)Nc1ccc(Cl)c(C(=O)O)c1 | 0.89% (inactive) | –
CSc1nsc(SCC(=O)Nc2ccc(Cl)c(C(=O)O)c2)n1 | 8.31% (inactive) | –
O=C(Cn1cnc([N+](=O)[O-])n1)N/N=C/c1cc(Cl)ccc1O | -13.5% (inactive) | –
NS(=O)(=O)c1ccc(NS(=O)(=O)c2ccc(NC(=O)C3CC3)cc2)cc1 | 15.1% (inactive) | –
Cc1csc(SCC(=O)Nc2ccc(F)cc2Cl)n1 | -8.4% (inactive) | –
O=C(Nc1ncccc1Cl)C(Sc1ccccc1)c1ccccc1 (stereo unspecified) | -1.88% (inactive) | -5.46
CNC(=O)Oc1ccc2c(c1)[C@]1(C)CCN(C)C1N2C (stereo partly specified) | 0% (inactive) | –
CNC(=O)Oc1ccc2c(c1)[C@]1(C)CCN(C)[C@@H]1N2C | -1.49% (inactive) and -0.75% (inactive) | –
O=C(Nc1ccc(Cl)cc1)Nc1ccc2c(c1)N1CCN=C1S2 | -47.1% (inactive) | –
COC(=O)c1ccccc1NC(=O)CSc1nccn1C | 0.56% (inactive) | –
COc1cc(-c2ccc3sc(-c4ccsc4)c(C#CCO)c3c2)cc(OC)c1OC | 3.31% (inactive) | –
Cc1ccc(C2=C(O)C(=O)C(c3ccc(C)cc3)=C(O)C2=O)cc1 | 2.31% (inactive) | –
Cc1ccc(C2=C(O)c3ccccc3C(=O)C2=O)cc1 | 10.5% (inactive) | –
COc1ccc([N+](=O)[O-])cc1-c1[nH]c(-c2ccc(C(=O)O)cc2)nc1-c1ccccc1 | -2.87% (inactive) | –
CC(=O)Nc1ccc(S(=O)(=O)Nc2c(C)nn(-c3ccccc3)c2C)cc1 | -3.38% (inactive) | –

SMILES | inhibition | inhibition [1] [%]
COc1cc(NCc2ccccc2O)c2ncccc2c1 | -1.29% (inactive) | –
COc1cc(NC(=O)C2CCCCC2)c2ncccc2c1 | -4.93% (inactive) | –
CCN(CCCNC(=O)CNC(=O)c1nn(-c2ccc(OC)cc2OC)c(=O)c2ccccc12)c1cccc(C)c1 | -2.2% (inactive) | –
Cc1cccc(-n2ccnc2SCC(=O)Nc2cc(C)on2)c1 | -6.93% (inactive) | –
COc1ccc2[nH]c3c(c2c1)CCN1C(=O)C(CC(=O)NC(C)(C)C)C[C@H](C(=O)N(C(C)C)C(C)C)[C@@]31C (stereo partly specified) | -6.62% (inactive) | -4.89
Cc1cc(NS(=O)(=O)c2ccc(NC(=O)CSc3nc4sc(C(=O)O)c(C)c4c(=O)[nH]3)cc2)no1 | 1.64% (inactive) | –
Cc1cc(C)nc(SCC(=O)Nc2ccc(S(=O)(=O)Nc3cc(C)on3)cc2)n1 | -0.67% (inactive) | –
O=C1C(=O)N(C/C=C/c2ccccc2)c2ccccc21 | -12.9% (inactive) | –
N#CCCn1cc(/C=C2\NC(=S)N(c3ccccc3)C2=O)c(-c2ccc(F)cc2)n1 | -8.84% (inactive) | –
CC1=NN(c2ccccc2)C(=O)/C1=C\c1cn(CCC#N)nc1-c1ccc(Cl)cc1 | 5.39% (inactive) | –
CC1(C)CC(=O)C(=Cc2cn(-c3ccccc3)nc2-c2ccc(Cl)cc2)C(=O)C1 | -1.09% (inactive) | –
CC1=NNC(=O)/C1=C\c1cn(-c2ccccc2)nc1-c1ccccc1 | 10.9% (inactive) | –
CC1(C)CC(=O)C(=Cc2cn(-c3ccccc3)nc2-c2ccccc2)C(=O)C1 | 27.8% (inactive) | –
N#CCCn1cc(/C=N/O)c(-c2ccc(F)cc2)n1 | -2.03% (inactive) | –
Cc1ccc(NC(=O)c2cc(-c3cc(Cl)ccc3O)n[nH]2)cc1C | -6.12% (inactive) | –
COc1cccc(N2CCN(C(=O)CNC(=O)c3sc4ccccc4c3Cl)CC2)c1 | -1.29% (inactive) | –
O=C1CN(C(=O)COC(=O)c2ccccc2NCc2ccco2)c2ccccc2N1 | -4.76% (inactive) | –
CCOC(=O)c1c(C)[nH]c(C(=O)OCC(=O)N(CC(C)C)C2CCS(=O)(=O)C2)c1C (stereo unspecified) | 4.1% (inactive) | –
Cc1c(N(C)C(=O)c2ccccc2F)c(=O)n(-c2ccccc2)n1C | 2.15% (inactive) | –
COc1cccc(C(NC(=O)c2ccccc2F)NC(=O)c2ccccc2F)c1 | -5.64% (inactive) | –
CC(=NCCCNC1CCCCC1)C1=C(O)CC(C)(C)CC1=O | 10.2% (inactive) | –
O=C(NC1CCCc2ccccc21)C1CCN(c2c3c(nc4ncnn24)CCC3)CC1 (stereo unspecified) | -6.95% (inactive) | –

SMILES | inhibition | inhibition [1] [%]
O=C(O)C(Cc1ccc(O)cc1)N1C(=O)c2c(Cl)c(Cl)c(Cl)c(Cl)c2C1=O (stereo unspecified) | 16.9% (inactive) | –
O=C(O)C(Cc1ccccc1)N1C(=O)CCC1=O (stereo unspecified) | -3.06% (inactive) | –
O=C(O)C(Cc1ccccc1)N1C(=O)c2cccc3cccc(c23)C1=O (stereo unspecified) | -2.21% (inactive) | –
O=C(O)C(Cc1ccccc1)N1C(=O)c2ccccc2C1=O (stereo unspecified) | -1.57% (inactive) | –
Cc1cccc(C)c1NC(=O)C(c1ccc([N+](=O)[O-])cc1)N1CCCCC1 (stereo unspecified) | -3.23% (inactive) | –
Cc1onc(-c2ccccc2Cl)c1C(=O)Nc1ccc(-c2nnc3n2CCCCC3)cc1 | 9.09% (inactive) | –
O=C(CNC(=O)c1cccs1)Nc1ccncc1 | 1.47% (inactive) | –
Cc1cc(C(C)(C)C)oc1C(=O)N(CC(=O)NC1CCCC1)c1cccc(C(F)(F)F)c1 | -5.56% (inactive) | –
CCOC(=O)c1[nH]c2ccccc2c1NC(C)=O | 1.39% (inactive) | –
O=C(CC(c1ccccc1)c1cc(Br)ccc1O)N1CCCC1 (stereo unspecified) | -0.78% (inactive) | –
CCc1c(C(=O)O)[nH]c2ccc(Br)cc12 | 7.42% (inactive) | –
Cc1[nH][nH]c(=O)c1C(c1cc(Br)ccc1O)c1c(C)[nH][nH]c1=O | 0% (inactive) | –
CCOc1ccccc1NC(=O)CSCC(=O)Nc1ccccc1 | 0% (inactive) | –
CCOC(=O)N1CCN(CC(O)COCC2=CCC3CC2C3(C)C)CC1 (stereo unspecified) | 6.09% (inactive) | –
C[C@@H](C(=O)Nc1ccc2ccccc2c1)[C@H]1C[C@]1(C)[C@H](NC(=O)OCc1ccccc1)c1ccccc1 | 4.76% (inactive) | –
CCOC(=O)N1CCN(S(=O)(=O)N2CCCC(C(=O)NCc3ccccc3Cl)C2)CC1 (stereo unspecified) | -6.21% (inactive) | –
CC(NC(=O)C1CCC1)c1ccc(Cl)cc1 (stereo unspecified) | -3.24% (inactive) | –
O=C1C2C3C=CC(C4CC34)C2C(=O)N1/N=C/c1ccc(-c2ccc(Cl)cc2[N+](=O)[O-])o1 (stereo unspecified) | 0% (inactive) | –
Cc1ccc(-c2ccc(/C=N/N3C(=O)C4C5C=CC(CC5)C4C3=O)o2)c([N+](=O)[O-])c1 (stereo unspecified) | 4.83% (inactive) | –
COCc1cc(C)nc(N/N=C/c2ccc(-c3ccc(Cl)cc3[N+](=O)[O-])o2)c1C#N | 0.9% (inactive) | –
Cc1ccc(-c2ccc(/C=N/N3C(=O)C4C5C=CC(C6CC56)C4C3=O)o2)c([N+](=O)[O-])c1 (stereo unspecified) | -2.05% (inactive) | –
Cc1nc2ccccn2c1C(=O)N/N=C/c1ccccc1Cl | 0.65% (inactive) | –
